GFP response, % of DMSO, response and GFP response vs DMSO data for 68 compounds are collected here from PubChem BioAssay.

The nature of assay [1]: yeast AGP1-GFP level changes, GLN3 branch – cell-based, multiplex flow cytometry, S. cerevisiae, primary screen (AID 1887;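 active = GFP signal above the screen-wide mean plus 3 SD, that is over about 124.5% of the solvent control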;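 note: AGP1-GFP fusion strain of S. cerevisiae within a five-strain barcoded multiplex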). The settings on record: 3 h, at 10 µM, stronger effect = higher value.
In assay [2] the target is Beta-2 adrenergic receptor (Homo sapiens) (UniProt P07550). Description: agonist-induced loss of surface beta2AR – cell-based, FAP fluorogen, flow cytometry, validation set, pilot screen (AID 504459;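 active = percent response above 42, roughly 3 SD of non-fluorescent test compounds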;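 note: agonist-driven loss of surface beta2AR via internalization measured by FAP dye flow cytometry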). Conditions: Am2.2-beta2AR cells, at 10 µM, stronger effect = higher value.
Beta-2 adrenergic receptor (Homo sapiens), sequence (P07550 whole entry, looked up): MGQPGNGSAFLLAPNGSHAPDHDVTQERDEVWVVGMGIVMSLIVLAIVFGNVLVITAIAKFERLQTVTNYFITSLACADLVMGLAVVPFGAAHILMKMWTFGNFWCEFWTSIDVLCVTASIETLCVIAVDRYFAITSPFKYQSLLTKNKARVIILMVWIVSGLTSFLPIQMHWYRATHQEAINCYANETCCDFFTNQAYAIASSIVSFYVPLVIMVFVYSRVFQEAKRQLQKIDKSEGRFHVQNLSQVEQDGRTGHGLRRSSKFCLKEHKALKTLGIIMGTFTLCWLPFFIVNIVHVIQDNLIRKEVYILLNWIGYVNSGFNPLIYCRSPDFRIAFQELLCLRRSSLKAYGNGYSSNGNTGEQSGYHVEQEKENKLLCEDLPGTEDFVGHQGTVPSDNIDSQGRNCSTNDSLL
Assay [3] in a line: TOR pathway reporter MEP2-GFP, retest of hits – S. cerevisiae, flow cytometry GFP, cherry picks, confirmation (AID 2272;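 active = GFP response above 150% of the DMSO control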;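 note: ratio of well signal to plate DMSO mean so 100% equals DMSO level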). The settings on record: S. cerevisiae MEP2-GFP strain, 3 h, at 10 µM, stronger effect = higher value. (In flow cytometry, cells or beads pass a laser one at a time.)
Assay [4] is described as follows: yeast AGP1-GFP fluorescence change, single-dose – cell-based, flow cytometry, S. cerevisiae, cherry picks, confirmation (AID 2273).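 Note: median GFP channel fluorescence over the whole cell population gate.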 The settings on record: S. cerevisiae AGP1-GFP strain, 3 h, at 10 µM.

The structures appear in SMILES notation. “And” between values parts separate entries of the source, which are not always exact repeats. Equal entries are not always repeated. Unmarked numbers belong to inactive results. Results filed as inconclusive are left out. The source made the active and inactive calls.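 Rule for the calls, unless noted: active = GFP response above 150% of the DMSO level; inconclusive = fewer than 70 events counted for a yeast strain; inactive = the rest.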

With `C[N+]1(C)CCN(c2ccccc2)CC1`, the GFP response, % of DMSO in assay [1] was 96.6%. In the case of `C[N+]1(C)[C@@H]2CC(OC(=O)[C@H](CO)c3ccccc3)C[C@H]1[C@@H]1O[C@@H]12` (stereo partly specified), in assay [1], the GFP response, % of DMSO is 99.6% and 104%. The response in assay [2] is 4.9% and -6.87%. As to `CN1C(=O)NC(=O)/C(=C\C=C\c2ccccc2[N+](=O)[O-])C1=O`, the GFP response vs DMSO in assay [3] is 105%. Further, the GFP response, % of DMSO in assay [4] was 108%. For `C#CCOc1cc(C2C3=C(COC3=O)Nc3cc4c(cc32)OCO4)ccc1OC` (stereo unspecified), in that order: 117% and 103%. The matching figures for `CCN(CC)c1ccc(/C=C/[N+](=O)[O-])cc1`: 108% and 96.7%. For `O=C1NC(=O)C(=Cc2ccc(Sc3ccccc3)o2)C(=O)N1`, in that order: 92% and 83.6%.

Consider `CCOC(=O)c1cncn1C(C)c1ccccc1` (stereo unspecified), for which the GFP response, % of DMSO in assay [1] is 95%. In assay [2], the response was -9.36%. Regarding `O=C1C=Cc2ccccc2C1=O`, in assay [2], the response is -20.4%.

`O=c1[nH]c(=O)n(Cc2ccc(F)cc2)c(O)c1C=NCCN1CCCCC1`: in assay [3], the GFP response vs DMSO was 101%. In assay [4], the GFP response, % of DMSO is 102%.

For `Cc1cc(C=C2C(=O)N(C)C(=S)N(C)C2=O)c(C)n1-c1ccncc1`, the GFP response vs DMSO in assay [3] was 113%. Further, the GFP response, % of DMSO in assay [4] is 100%. Consider `CCN1CC2(COC(=O)c3ccccc3N)CCC(OC)C34C5CC6C(OC)CC(O)(C5C6OC)C(O)(C(OC)C23)C14` (stereo unspecified), for which the response in assay [2] was -0.45%. Regarding `O=[N+]([O-])c1ccc(N2CCNCC2)cc1Sc1ccccn1`, the GFP response vs DMSO in assay [3] was 97.8%. For the same compound, the GFP response, % of DMSO in assay [4] is 97.2%. Regarding `O=c1[nH]c(=S)n(-c2ccccc2)c(O)c1/C=N/N1CCOCC1`, in assay [3], the GFP response vs DMSO is 99%. Further, the GFP response, % of DMSO in assay [4] is 99.8%. Regarding `Fc1ccc(C(OCCN2CCCC2)c2ccc(Br)cc2)cc1` (stereo unspecified), the response in assay [2] was 11.4%.

`CN1CCN(c2ccc([N+](=O)[O-])c(Sc3ccccn3)c2)CC1`: in assay [3], the GFP response vs DMSO is 105%. Also, the GFP response, % of DMSO in assay [4] was 98%. For `CC(C)[C@@]1(NC(=O)[C@@H]2C[C@@H]3c4cccc5[nH]cc(c45)C[C@H]3N(C)C2)O[C@@]2(O)[C@@H]3CCCN3C(=O)[C@H](Cc3ccccc3)N2C1=O`, the response in assay [2] is -14.6%. Turning to `CCCCn1c(=O)c(C(=O)Nc2ccsc2C(=O)OC)c(O)c2ccccc21`, the GFP response vs DMSO in assay [3] was 101%. Moreover, in assay [4], the GFP response, % of DMSO was 102%.

On to `O=C1NC(=O)N(c2ccccc2)C(=O)/C1=C/c1ccc(Sc2ccccc2)o1`, for which the GFP response vs DMSO in assay [3] was 108%. Moreover, the GFP response, % of DMSO in assay [4] is 91.7%.

As to `C=CC1CN2CCC1CC2[C@@H](OC(=O)c1ccc(OC)cc1)c1ccnc2ccccc12` (stereo partly specified), the response in assay [2] is 1.66%. As for `N#CC(C#N)=Cc1ccc(N2CCCC2)cc1`, the GFP response vs DMSO in assay [3] was 112%. Further, the GFP response, % of DMSO in assay [4] is 109%. The matching figures for `Nc1ccc2ccc3cccc[n+]3c2c1`: 257% (active) and 110%. Regarding `CCOC(=O)C(C)Oc1cc(C)cc2oc(=O)c3c(c12)CCCC3` (stereo unspecified), the response in assay [2] is 1.66%.

Regarding `Cc1ccc(N2C(=O)NC(=O)/C(=C\c3cn(CC(=O)O)c4ccccc34)C2=O)cc1`, the GFP response vs DMSO in assay [3] is 100%. In assay [4], the GFP response, % of DMSO is 98.9%.

Regarding `CCNC(=O)[C@H]1O[C@@H](n2cnc3c(N)ncnc32)[C@H](O)[C@@H]1O`, the GFP response, % of DMSO in assay [1] was 91.5%. The response in assay [2] is 0.15%. For `COc1cc(/C=C/C(=O)c2c(O)n(CCc3ccccc3)c(=O)[nH]c2=O)ccc1O`, the GFP response vs DMSO in assay [3] is 98.8%. Moreover, the GFP response, % of DMSO in assay [4] was 102%. For `N#CC(C#N)=NNc1ccc(-n2ccc(C(F)(F)F)n2)cc1`, in that order: 114% and 102%.

For the compound `O=C1NC(=O)N(CCC2=CCCCC2)C(=O)/C1=C/c1cccs1`, in assay [3], the GFP response vs DMSO is 96.2%. Also, the GFP response, % of DMSO in assay [4] is 84%. In the case of `CC12CN3CC(C)(CN(C1)C3c1cccnc1)C2=O` (stereo unspecified), the response in assay [2] was 1.06%.

In the case of `Cc1cccn2c(NCC3CCCO3)c(C(C)C)nc12` (stereo unspecified), the GFP response vs DMSO in assay [3] was 104%. Also, the GFP response, % of DMSO in assay [4] is 105%. The matching figures for `O=C1NC(=O)N(CCc2ccc(F)cc2)C(=O)/C1=C/c1ccco1`: 94.4% and 99.8%.

For `O=C1NC(=O)N(c2ccccc2)C(=O)/C1=C\c1ccc([N+](=O)[O-])o1`, in assay [3], the GFP response vs DMSO is 108%. Also, in assay [4], the GFP response, % of DMSO is 104%. Regarding `O=C1/C(=C\c2ccc(Cl)c(Cl)c2)N2CCC1CC2`, the GFP response vs DMSO in assay [3] is 92.6%. Besides, in assay [4], the GFP response, % of DMSO is 95.5%. The matching figures for `O=C1NC(=S)NC(=O)C1=Cc1ccc2c(c1)CCN2CCCCl`: 103% and 87.8%. As for `O=C(O)c1[nH]c(=O)[nH]c(=O)c1F`, in assay [3], the GFP response vs DMSO was 101%. Further, the GFP response, % of DMSO in assay [4] is 102%. `O=c1oc2ccccc2c(O)c1[C@H]1c2ccc(O)cc2Oc2c1c(=O)oc1ccccc21`: the GFP response vs DMSO in assay [3] was 102%. Further, in assay [4], the GFP response, % of DMSO is 90.4%. On to `CCOC(=O)C1=C(C)OC(N)=C(C(=O)OCC)[C@@]12C(=O)N(CC(N)=O)c1ccccc12`, for which the response in assay [2] is -10.5%. With `O=C(O)c1nn(Cc2ccc(Cl)cc2Cl)c2ccccc12`, in assay [3], the GFP response vs DMSO was 100%. In addition, the GFP response, % of DMSO in assay [4] is 99.2%. For `O=C1NC(=O)N(CCc2ccc(F)cc2)C(=O)/C1=C/c1cccs1`, in that order: 94.4% and 101%. The matching figures for `COc1ccc(N2C(=O)/C(=C/c3ccco3)C(=O)NC2=S)cc1`: 100% and 100%. The matching figures for `CCN(CC)c1ccc(C=C2C(=O)NC(=S)NC2=O)cc1`: 95.2% and 100%. Turning to `Nc1ccc(N=Nc2ccccc2)cc1`, the GFP response vs DMSO in assay [3] is 103%. In assay [4], the GFP response, % of DMSO is 93.4%. For `O=C1NC(=O)N(Cc2ccco2)C(=O)/C1=C\c1ccc(-c2ccc(F)cc2)o1`, in that order: 99.3% and 100%.

`Cc1c2ccncc2c(C)c2c1[nH]c1ccccc12`: in assay [2], the response was -323%. On the same count and under the same terms, to `C[C@H]1CCCC(=O)CCCCCc2cc(O)cc(O)c2C(=O)O1` belongs -25.5%; to `CC12CN3CC(c4ccccc4)(CN(C1)C31CCCCC1)C2=O`, 15.3%. Still for that read-out and setting: to `CCCC(C)(COC(N)=O)COC(=O)NC(C)C` (stereo unspecified) belongs -23.9%. On to `CCC(C)N1C(=O)/C(=C\c2cnc(N(C)C)nc2)C(=O)NC1=S` (stereo unspecified), for which the GFP response vs DMSO in assay [3] is 104%. Further, the GFP response, % of DMSO in assay [4] was 97.2%. Take `c1cnc2c(c1)ccc1ncccc12`: the response in assay [2] was -15%. Still for that read-out and setting: then `NCCc1ccc(O)cc1`, with -14.8%. Regarding `CC1(C)OC(c2ccccc2)=C/C(=C/C=C2C(=O)NC(=S)NC2=O)O1`, in assay [3], the GFP response vs DMSO is 145%. Moreover, the GFP response, % of DMSO in assay [4] is 92.3%. As to `C[C@]12CCC(=O)C=C1CC[C@@H]1[C@@H]2C(=O)C[C@]2(C)C(=O)CC[C@@H]12`, the response in assay [2] is -22.9%. On to `CCCC(=O)OCC[N+](C)(C)C`, for which, in assay [2], the response is 9.88%. Still for that read-out and setting: then `CC(=O)Nc1cc([As](=O)(O)O)ccc1O`, with -23.7%. For the compound `C[C@]12CCC(=O)C(O)=C1CC[C@@H]1[C@@H]2CC[C@]2(C)C(=O)CC[C@@H]12`, the GFP response vs DMSO in assay [3] is 102%. Moreover, the GFP response, % of DMSO in assay [4] is 101%. In assay [2], the response was 4.26%.

For the compound `O=C1CSC2N1CCNC21CCCCC1` (stereo unspecified), the response in assay [2] was 2.41%.

Take `COc1cc(/C=C2\C(=O)NC(=O)N(c3ccccc3)C2=O)c([N+](=O)[O-])cc1OC`: the response in assay [2] was 0.05%. Still for that read-out and setting: to `CC12CCC3C(CC=C4CC5(CCC43C)OCCO5)C1CCC2=O` (stereo unspecified) belongs 0.6%.

For `NCC(O)c1ccc(O)cc1` (stereo unspecified), the response in assay [2] is 8.68%. For `Cc1ccc(/C=C2\C(=O)NC(=O)N(CC3CCCO3)C2=O)s1` (stereo unspecified), the GFP response vs DMSO in assay [3] was 92%. The GFP response, % of DMSO in assay [4] was 92.1%. On to `CC/C(=C\C=C\[C@@H]1C=C[C@@H]2CCC[C@H]2[C@@H]1C(=O)c1ccc[nH]1)[C@@H]1O[C@@H]([C@@H](C)C(=O)O)CC[C@@H]1C`, for which, in assay [2], the response is 9.7%. Regarding `O=C1NC(=O)N(Cc2ccco2)C(=O)/C1=C/c1ccc(-c2cccc([N+](=O)[O-])c2)o1`, in assay [3], the GFP response vs DMSO was 94.7%. Besides, the GFP response, % of DMSO in assay [4] is 90.9%.

With `O=C1NC(=S)N(c2ccccc2)C(=O)/C1=C/c1ccco1`, the GFP response vs DMSO in assay [3] was 122%. Further, the GFP response, % of DMSO in assay [4] is 103%. On to `CCC(COC(=O)c1cc(OC)c(OC)c(OC)c1)(c1ccccc1)N(C)C` (stereo unspecified), for which, in assay [2], the response was -24.8%. With `CN1C(=O)C(=Cc2ccc(Sc3ccccc3)o2)C(=O)N(C)C1=S`, in assay [3], the GFP response vs DMSO was 106%. The GFP response, % of DMSO in assay [4] is 99.3%.

`Clc1ccc(COC(Cn2ccnc2)c2ccc(Cl)cc2Cl)c(Cl)c1` (stereo unspecified): the response in assay [2] is -12.4%. For `CN1C(=O)C(=Cc2ccc(SC3CCCCC3)o2)C(=O)N(C)C1=O`, the GFP response vs DMSO in assay [3] is 98.8%. Further, the GFP response, % of DMSO in assay [4] was 101%. As to `Cc1nc2ccccc2c(=O)n1-c1ccc(C(=O)O)cc1`, the response in assay [2] was 0.79%. In the case of `CCN1C(=O)NC(=O)/C(=C\c2cn(CC(=O)N3CCCC3)c3ccccc23)C1=O`, the GFP response vs DMSO in assay [3] was 106%. Further, the GFP response, % of DMSO in assay [4] is 102%.
